Compounds with a hit are over-represented: about 0.66% of the library has one in this group of screens.
Rango dissoc inh: inhibition of RanGTP-driven Rango-importin beta dissociation | Biochemical FRET Rango-importin beta, RanGTP-induced dissociation | Potency, µM (top dose mostly 46.1 µM) | hit rate 0.071% among 340,000; further: nearly all actives have a fitted effect of over 45% in size
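Compounds sat 5 min at room temperature with 0.1 uM Rango biosensor plus 0.25 uM importin beta, then FRET pre-read. RanGTP-RCC1 (0.6 uM Ran, 2mM GTP, 0.2 uM RCC1) added for 45 min, and the CFP/YFP post-read measured blocked complex dissociation.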
gsp ag: activates gsp, the McCune-Albright syndrome mutation. Potency, µM (top dose mostly 76.9 µM), actives largely listed as activators. gsp mutant cells, cAMP HTRF, 30 min. hit rate 0.13% among 340,000; active means well fitted activation curve with a large enough effect; inconclusive means small, poorly fitted or top-dose-only effect, or another doubt; inactive means no such curve, though single readings can be large or run the other way; cell line not stated here;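 further: phosphodiesterase inhibitor Ro 20-1724 added with compounds to block cAMP breakdown; nearly all actives have a fitted effect of over 60% in size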
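Cells in DMEM/10% FBS with G418 were pretreated with compounds in DMSO plus […] (300 uM stock) for 30 min at 37C. cAMP was measured by HTRF (cAMP-d2 plus anti-cAMP antibody-K) after 30 min at room temperature.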
gsp antagonist: antagonizes gsp, the McCune-Albright syndrome mutation; gsp-mutant cells, cAMP HTRF, 30 min; Potency, µM (doses to about 76.9 µM), most hits filed as inhibitors; hit rate 0.4% among 340,000; AID 624288; calls by dose curve; cell line not stated here;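 further: intracellular cAMP measured with PDE inhibitor Ro 20-1724 present during compound exposure; nearly all actives have a fitted effect of over 65% in size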
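HTRF cAMP measurement after 30 min RT detection following 30 min, 37C compound treatment alongside […] (added as 300 uM solution) in G418-selected cells seeded at 2000/well and grown 16–24 h.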
Rango complex inh: prevents formation of the Rango-importin beta complex | Q14974 | hit rate 0.031% among 340,000 | Rango CFP/YFP FRET sensor + importin beta, 45 min | Potency, µM (top dose mostly 92.2 µM); further: nearly all actives have a fitted effect of over 15% in size
Target sequence (Q14974 whole entry, looked up): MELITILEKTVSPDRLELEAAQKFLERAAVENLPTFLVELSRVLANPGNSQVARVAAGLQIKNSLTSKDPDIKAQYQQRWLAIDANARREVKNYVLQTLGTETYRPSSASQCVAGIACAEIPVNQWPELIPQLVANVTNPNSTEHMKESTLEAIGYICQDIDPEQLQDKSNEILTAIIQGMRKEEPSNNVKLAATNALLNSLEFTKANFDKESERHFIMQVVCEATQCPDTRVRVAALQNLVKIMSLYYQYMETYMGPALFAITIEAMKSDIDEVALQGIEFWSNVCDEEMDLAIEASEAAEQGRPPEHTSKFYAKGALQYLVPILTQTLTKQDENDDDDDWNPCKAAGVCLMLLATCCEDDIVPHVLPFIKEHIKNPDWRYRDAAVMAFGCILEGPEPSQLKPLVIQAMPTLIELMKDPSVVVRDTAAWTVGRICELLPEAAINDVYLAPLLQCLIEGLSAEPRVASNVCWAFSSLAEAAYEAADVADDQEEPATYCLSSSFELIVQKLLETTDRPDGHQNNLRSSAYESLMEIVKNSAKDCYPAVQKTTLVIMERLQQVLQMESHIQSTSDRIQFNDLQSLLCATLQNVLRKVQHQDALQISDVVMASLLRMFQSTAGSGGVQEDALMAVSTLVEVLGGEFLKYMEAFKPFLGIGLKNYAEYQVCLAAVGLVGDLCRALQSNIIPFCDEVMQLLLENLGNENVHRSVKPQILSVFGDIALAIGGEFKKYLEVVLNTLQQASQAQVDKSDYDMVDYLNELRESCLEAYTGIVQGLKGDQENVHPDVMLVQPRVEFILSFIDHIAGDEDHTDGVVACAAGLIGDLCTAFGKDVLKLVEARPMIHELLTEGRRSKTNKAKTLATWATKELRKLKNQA
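FRET biosensor Rango (snurportin 1 IBB between N-terminal EYFP and C-terminal Cerulean), 50 nM in PBS/1 mM DTT/0.02% Tween-20/0.1% BSA, preincubated 5 min RT with compound; 0.125 microM importin beta added, 45 min RT, CFP/YFP FRET ratio read.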
A number is an active result; 0 = inactive; ? = inconclusive; - = not tested or not shown; [ ] = remark or other dose. Unless noted, the call rests on the fitted dose curve.

SMILES	Rango dissoc inh	gsp ag	gsp antagonist	Rango complex inh
CCc1nnc(NC(=O)CSc2nnc3nc(C)cc(C)n23)s1	0	?	0	0
O=C(Nc1ccc(F)cc1)c1nc(S(=O)(=O)Cc2ccccc2)ncc1Cl	0	0	40µM	0
COc1ccc2cc(C(=O)C3CCCN(C(=O)CCc4ccccn4)C3)ccc2c1 (stereo not drawn)	0	0[15.4 µM]	4.47µM	0
COc1ccccc1CN(C)C(=O)c1cccc(S(=O)(=O)N2CCCc3ccccc32)c1	0	0	35µM	0
COc1ccc(NC(=O)c2ccccc2Oc2ccccc2)c(OC)c1	0	0	0	0
CN(c1ccccc1)S(=O)(=O)c1ccc(NC(=O)c2ccc(-c3ccccc3)cc2)cc1	0	0	0	?
O=C(NC1CCCCCCC1)c1cc(COc2ccc3ncccc3c2)on1	0	0[15.4 µM]	39.8µM	0
CC1Sc2ccc(S(=O)(=O)N3CCC(C(=O)NCCc4ccccc4)CC3)cc2NC1=O (stereo not drawn)	0	0	?	0
Cc1ccc(C(C)C)c(OCC(=O)NCC(c2cccs2)N2CCOCC2)c1 (stereo not drawn)	0	0[15.4 µM]	35µM	0
CC(=O)c1c(C)[nH]c(C(=O)CN2CCN(S(=O)(=O)c3ccc(C(C)C)cc3)CC2)c1C	0	0	35.5µM	0
COc1cc(OC)c(NC(=O)c2ccccc2F)cc1Cl	0	?	0	0
CCc1cc(C(=O)Nc2cc(S(=O)(=O)N3CCCCC3)ccc2N2CCN(C)CC2)sc1C	-	0	-	-
O=C(Nc1cccc(NC(=O)c2ccccc2Cl)c1)c1ccc([N+](=O)[O-])o1	0	0	40µM	0
CN(C)c1ccc(/C(=N\O)C(F)(F)F)cc1	0	0	40µM	0
CC(=O)c1cccc(NC(=O)/C=C/c2ccc([N+](=O)[O-])s2)c1	?	0[15.4 µM]	-	?
CCN(CC)S(=O)(=O)c1ccc(Cl)c(NC(=O)COc2ccc3c(C)cc(=O)oc3c2)c1	0	0	0	0
CCOC(=O)C1=C(C)N=c2s/c(=C/c3ccc(OCC(=O)O)c(OC)c3)c(=O)n2C1c1ccc(Cl)cc1 (stereo not drawn)	?	0[15.4 µM]	35.5µM	?
COc1ccccc1CN1CC(C(=O)NCCCCc2ccccn2)CCC1=O (stereo not drawn)	-	0	-	-
CS(=O)(=O)Nc1ccc(C2=NN(C(=O)c3ccco3)C(c3ccccc3F)C2)cc1 (stereo not drawn)	0	0	28.2µM	0
Cc1nc2cc(NC(=O)c3ccc(S(=O)(=O)N(C)c4ccccc4)cc3)ccc2o1	0	0[15.4 µM]	32µM	0
COc1cccc(-c2nc(C(=O)NCC3CCCO3)cc3c2[nH]c2ccccc23)c1 (stereo not drawn)	0	-	12.6µM	0
COC(=O)c1c(NS(=O)(=O)c2cccs2)sc2c1CCCC2	0	0	22µM	0
COc1ccccc1CNC(=O)COC(=O)c1cnc(C)cn1	-	0	-	-
CC(C)c1cc(CN2C(C)COCC2C)cc(C(C)C)c1O (stereo not drawn)	0	0	0	0
Cc1cccc(CS(=O)(=O)c2ncc(Cl)c(C(=O)Nc3c(C)cccc3C)n2)c1	0	0	0	0
SMILES	Rango dissoc inh	gsp ag	gsp antagonist	Rango complex inh
Cc1cc(N2CCOCC2)nc2ccc(NC(=O)CCC(=O)N3CCN(c4cccc(C(F)(F)F)c4)CC3)cc12	0	0	40µM	0
CC1CCN(N=Nc2nc3c([nH]2)c(=O)n(C)c(=O)n3C)CC1	0	12.6µM	0	0
Cc1ccc([N+](=O)[O-])c(NC(=O)COC(=O)CCNS(=O)(=O)c2cccs2)c1C	-	0	-	-
OCCn1c(-c2ccc3c(c2)OCO3)csc1=Nc1ccccc1	0	0	28µM	0
Cc1noc(C)c1C(=O)Nc1nc(-c2ccc([N+](=O)[O-])cc2)cs1	0	0	28.2µM	0
O=C(CN1CCN(C(=O)c2ccc(-c3nc4ccccc4s3)o2)CC1)Nc1ccccc1Cl	0	0[15.4 µM]	18µM	0
CCCCNC(=O)c1sc(=S)n2c1[nH]c(=O)c1ccccc12	0	0	25µM	0
O=C(c1cc(COc2ccc3ncccc3c2)on1)N1CCC(O)CC1	0	0[15.4 µM]	0	0
COc1ccc(-c2csc(NC(=O)c3ccc(C(C)(C)C)cc3)c2C(=O)O)cc1	0	0[15.4 µM]	32µM	0
CCc1ccc(C2C(C#N)=C(N)SC(N)=C2C#N)s1	10.3µM	?	0	?
CN(c1cccc(NC(=O)c2ccc(N(C)S(=O)(=O)c3ccccc3)cc2)c1)S(C)(=O)=O	0	0	25µM	0
CN(C)CCNc1ccc2ncn3c4ccc(O)cc4c(=O)c1c23	?	14.1µM	?	?
Cc1cc(N2CCOCC2)nc2ccc(NC(=O)CCC(=O)N3CCCCC3)cc12	0	0	0	0
CCCCN1C(=O)C(CC(=O)NCCCN(C)C)CC(C(=O)N2CCOCC2)=C1C (stereo not drawn)	-	0	-	-
CCOc1ccc(C2C(C#N)=C(N)SC(N)=C2C#N)cc1OCC	?	?	0	?
CCc1ccc(S(=O)(=O)c2nnn3c2nc(NCCNC(C)=O)c2ccccc23)cc1	0	0[15.4 µM]	0	0
C[C@H]1CN([C@@H](C)CO)C(=O)c2cc(Br)cnc2O[C@H]1CN(C)Cc1ccc(Oc2ccccc2)cc1	-	0	-	-
COc1ccc(-n2c(Cc3cccs3)nnc2SCC(=O)Nc2ccc3c(c2)OCCO3)cc1	0	0	32µM	0
Cc1cc(C)n2c(SCC(=O)NC3CCCCC3)nnc2n1	0	14µM	0	0
COc1ccc(-c2n[nH]nc2C2=CC(=O)CC(C)(C)C2)cc1	-	0	-	-
CCCc1nnc(NC(=O)c2nc(S(=O)(=O)Cc3cccc(C)c3)ncc2Cl)s1	0	0	28µM	?
CCOC(=O)C1=C(C)N=c2s/c(=C/c3ccc(OCC(=O)O)cc3)c(=O)n2C1c1ccc(F)cc1 (stereo not drawn)	?	0	22.4µM	?
N#CC(=Cc1ccnc2ccccc12)c1ccccc1	-	0	-	-
COc1cc2c(cc1OC)-c1cc(OCCN3CCOCC3)nc(=O)n1CC2	8.2µM	0	0	?
CC1=C(C(=O)Nc2cccc(C)n2)C(c2ccc3c(c2)OCO3)C2=C(CC(c3ccco3)CC2=O)N1 (stereo not drawn)	18µM	0	0	?
SMILES	Rango dissoc inh	gsp ag	gsp antagonist	Rango complex inh
O=C(Oc1ccc2c3c(c(=O)oc2c1)CCCC3)c1cccs1	?	?	0	0
O=C(Nc1nnc(C(F)(F)F)s1)C1COc2ccccc2O1 (stereo not drawn)	0	0	35µM	0
CCOC(=O)CCC1(C(=O)OC)C(=O)CCCCCC=C1C(=O)OC (stereo not drawn)	-	0	-	-
CCNc1cc2n(c(=O)n1)CCc1cc(OC)c(OC)cc1-2	0	0	0	0
CC1(C)Cc2c(sc3nc(-c4cccs4)n(N)c(=O)c23)CO1	0	0	32µM	0
O/N=C/c1cc(Br)ccc1OCc1ccc(F)cc1	16.4µM	0	0	?
CCCc1cc(C(=O)Nc2ccc(C(=O)c3ccccc3)cc2)n(C)n1	0	0	?	0
CC1C(=O)N(Cc2cn(CCC3OCCO3)nn2)CCS(=O)(=O)N1Cc1ccc(-c2ccc(Cl)cc2)cc1 (stereo not drawn)	-	0	-	-
Cc1ccccc1-c1noc(N)c1C#N	0	0	0	0
CCCc1cc(C(=O)Nc2ccc(C(=O)c3ccc(F)cc3)cc2)n(C)n1	0	0	35µM	0
Cc1ccc(C)c(OCCn2cc(/C=C(\C#N)C(=O)NCc3ccco3)c3ccccc32)c1	4.11µM	0	0	?

Assay outcomes deposited in PubChem BioAssay by National Center for Advancing Translational Sciences (NCATS).
